Assay outcomes: PubChem, National Center for Advancing Translational Sciences (NCATS)
GLP1R ag – activates the human GLP-1 receptor | P43220 | HEK293 GLP-1R CRE-luciferase, luminescence, 4-6 h; cells express a hypersensitive GLP-1R form | Potency, µM (series often up to 45.6 µM), inactives show top-dose activation, actives largely listed as activators | hit rate 0.007% among 380,000; also: potency is read from the fitted curve at half-maximal effect; % of control where 0% means no effect
KCNH2 3.1 block – inhibitors of human KCNH2 3.1 potassium channel isoform | U2OS KCNH2 3.1, thallium flux FluxOr; hits give low values | activity change, % (tested at about 1.8 µM) | AID 720553 | hit rate 0.95% among 340,000;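 active = maximum activity change below -70%; inconclusive = maximum activity change from -70% to -50%; inactive = maximum activity change above -50%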;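 also: thallium influx rate constant from kinetic fluorescence after stimulation buffer; % is scaled to controls: 0 for no effect and ±100 for the full control effect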
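FluxOr-based Tl+ influx in U2OS cells transduced with KCNH2 3.1 virus; rate constants normalized to DMSO controls.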
KCNH2 WT inh – blocks the wildtype human KCNH2 potassium channel. Q12809. U2OS, BacMam KCNH2, thallium flux FluxOr; hits give low values. activity change, % at 1.84 µM. hit rate 0.37% among 340,000. AID 720551;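 active = maximum activity change below -70%; inconclusive = maximum activity change between -70% and -50%; inactive = maximum activity change above -50%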; also: % is scaled to controls: 0 for no effect and ±100 for the full control effect
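U2OS cells were transduced with wild-type KCNH2 virus (2.03 x 10^8 / mL) for 4 h at room temperature, then cultured overnight at 37 C. Thallium flux was read with FluxOr dye. Rate constants were normalized to DMSO controls.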
GLP-1R inv ag – acts as inverse agonist at human GLP-1 receptor; P43220; HEK293 GLP-1R CRE-luciferase, luminescence, 24 h; GLP-1R form is constitutively active; Potency, µM (titrated, usually from 38.3 µM), inactives show at the highest dose activity change, negative = inhibition, most hits filed as inhibitors; hit rate 1.6% among 410,000; also: potency is read from the fitted curve at half-maximal effect; % is scaled to controls: 0 for no effect and ±100 for the full control effect; nearly all actives have a fitted effect of over 55% in size
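Luminescence readout: a drop in cAMP-driven luciferase signal flags inverse agonism at a constitutively active GLP-1R stably expressed in HEK293. Compound exposure lasted 24 hr at 37 deg C, 5% CO2.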
GLS inh – inhibitors of human glutaminase (GLS); Potency, µM (titrated, usually from 45.5 µM), inactives show at the top dose activity change, negative = inhibition, hits mostly inhibitors; hit rate 0.21% among 410,000; O94925; GLS enzymatic activity, qHTS titration; also: potency is read from the fitted curve at half-maximal effect; % is scaled to controls: 0 for no effect and ±100 for the full control effect
Target sequence (O94925 whole entry, looked up): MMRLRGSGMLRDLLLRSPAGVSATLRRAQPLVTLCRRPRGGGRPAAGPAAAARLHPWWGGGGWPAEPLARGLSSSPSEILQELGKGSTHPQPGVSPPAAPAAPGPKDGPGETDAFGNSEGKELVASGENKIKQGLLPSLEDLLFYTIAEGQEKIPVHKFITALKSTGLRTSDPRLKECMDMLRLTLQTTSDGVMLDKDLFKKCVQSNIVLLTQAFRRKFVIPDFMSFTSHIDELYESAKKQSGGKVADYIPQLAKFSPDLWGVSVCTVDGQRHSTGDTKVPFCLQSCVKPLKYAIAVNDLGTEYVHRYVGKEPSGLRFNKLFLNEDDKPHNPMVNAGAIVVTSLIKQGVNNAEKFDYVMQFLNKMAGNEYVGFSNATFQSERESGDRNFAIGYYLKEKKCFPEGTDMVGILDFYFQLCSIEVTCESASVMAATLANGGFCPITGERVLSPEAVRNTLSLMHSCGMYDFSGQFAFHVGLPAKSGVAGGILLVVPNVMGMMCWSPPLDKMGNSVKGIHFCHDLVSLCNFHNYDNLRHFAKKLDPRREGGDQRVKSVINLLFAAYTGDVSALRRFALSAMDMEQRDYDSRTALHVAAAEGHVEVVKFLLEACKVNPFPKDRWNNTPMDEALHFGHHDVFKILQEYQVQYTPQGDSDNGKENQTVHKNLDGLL
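Coupled fluorescence readout: glutamate oxidase/HRP/Amplex Red detect glutamate formed by hKGA from L-glutamine (1 mM solution added). Buffer 45 mM KH2PO4 pH 8.2, 0.02% Tween-20; reads at t0 and 30 min RT.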
HEK293 tox – cytotoxicity counter-screen for GLP-1 receptor inverse agonists. HEK293 cAMP-luciferase reporter cells, luminescence, 24 h. Potency, µM (highest dose often 38.3 µM), for the others: at the highest dose activity change, negative = inhibition, usual class: inhibitors. hit rate 0.13% among 410,000. AID 624418;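 also: loss of luciferase light is scored as toxicity; potency is read from the fitted curve at half-maximal effect; % is scaled to controls: 0 for no effect and ±100 for the full control effect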
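Here, cytotoxicity is scored as loss of luminescence. The MLSMR collection was tested on cells seeded in medium containing 10% Nu serum, with a 24 hr compound exposure preceded by 12 hours of culture.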
An asterisk follows results filed as active; i = inactive; ? = inconclusive; · = not tested or not shown; ! = a repeat was not active. Shown are actives, neighbours in structure and some others; about 2.8% of the full set was active somewhere. Unless noted, calls follow the shape of the dose curve; as a rule, active = well fitted curve in the direction sought with a large enough effect; inconclusive = small, poorly fitted or top-dose-only effect, or another doubt; inactive = no such curve, though single readings can be large; an effect the other way counts as inactive or inconclusive.

SMILES	GLP1R ag	KCNH2 3.1 block	KCNH2 WT inh	GLP-1R inv ag	GLS inh	HEK293 tox
Cc1ccc2c(c1)nnn2C1CCN(S(=O)(=O)c2ccc(C(=O)N3C(C)CCCC3C)cc2)CC1 (configuration not stated)	0%	-45	2	4µM*	25%	-9%
CN(Cc1ccccc1)C(=O)c1ncn(Cc2ccccc2)c1C(=O)N(C)Cc1ccccc1	10%	-72*	4	?	1%	1%
CCc1cccc(-n2c(=O)c3cccnc3n2CC(=O)Nc2ccc(OC)c(Cl)c2)c1	·	·	·	16%	3%	1%
CCOc1ccccc1N1CCN(C(=O)CN2C(=O)NC3(CCCC3)C2=O)CC1	-30%	-15	-2	-23%	5%	-14%
O=C(c1cccnc1)N1CCN(c2ccc([N+](=O)[O-])cc2Cl)CC1	4%	-120*	9	9%	6%	-14%
CCOC(=O)C1CCN(C(=O)c2c(C)nn(-c3ccc(F)cc3)c2-n2cccc2)CC1	15%	·	·	8%	-16%	-10%
O=S(=O)(c1cccs1)N1CN(Cc2ccco2)c2nc3ccccc3nc21	23%	-2	5	1.8µM*	0%	-16%
Cc1ccccc1CNC(=O)c1c(C)oc2c1C1=NCCN1C=N2	·	·	·	12%	4µM*	-1%
O=[N+]([O-])c1cccc(COc2ccccc2CN2CCOCC2)c1	24%	6	1	-6%	5%	-1%
COc1ccc(C(C)=O)cc1CSc1nnc(Nc2ccc(C)cc2C)s1	16%	-14	8	?	-3%	-36%
CSC1=NC=C(C#N)C2=NC(c3c(Cl)cccc3Cl)NN12 (configuration not stated)	3%	·	·	-17%	11µM*	5%
CCOc1ccccc1C1CC(=O)Nc2c1c(=O)n(C)c1ncnn21 (configuration not stated)	-6%	·	·	13%	-14%	5%
Cc1ccc(Nc2cc(C)nc3ccccc23)c(C)c1	6%	7	2	10µM*	12%	-61%
O=S(=O)(NC1CCCCC1N1CCN(c2ccc(F)cc2)CC1)c1ccccc1 (configuration not stated)	-6%	-81*	27	-7%	7%	3%
CCCN(CCC)C(=O)C(CCC(=O)OCCCN1CCN(CCOC(=O)Cc2c(C)n(C(=O)c3ccc(Cl)cc3)c3ccc(OC)cc23)CC1)NC(=O)c1ccccc1 (configuration not stated)	0%	·	·	·	3%	·
Cn1cc(CN2CCCC(C(=O)Nc3cccc(-n4cccn4)c3)C2)cn1 (configuration not stated)	-1%	5	6	-24%	5%	-5%
O=S1(=O)N=C(Nc2ccc(N3CCOCC3)cc2)c2ccccc21	-6%	2	8	41%	43%	-9%
CCCCC1=NN(C(=O)c2ccco2)C(O)(C(F)(F)F)C1 (configuration not stated)	6%	-10	i	2.2µM*	-3%	?
COc1cccc(Cn2c(=O)n(CC3CCC(C(=O)N4CCOCC4)CC3)c(=O)c3sccc32)c1 (configuration not stated)	·	·	·	10%	-3%	0%
O=C(O)c1ccc(-n2cccc2/C=C2/SC(=O)N(CC(=O)N3CCCC3)C2=O)cc1	-1%	8	-4	9%	16µM*	-12%
C=CCN(CC=C)C(=S)NC(=O)c1ccc(-c2ccccc2)cc1	-11%	-24	-22	?	11%	?
CN1CCc2c(c3ccccc3n2Cc2ccccc2)C1	4%	-77*!	1	?	24%	-29%
O/N=C(/c1ccc(F)cc1)C1CC1c1c(F)cccc1Cl (configuration not stated)	25%	-11	-2	?	-3%	?
Cc1cc(CN2CCCC(CO)(Cc3cccc(Cl)c3)C2)n[nH]1 (configuration not stated)	6%	-14	27	?	-3%	0%
CCN(CC)CCOc1ccccc1C(=O)CCc1ccccc1	-7%	·	·	·	20%	·
